{"source": "PubChem BioAssay (NCATS)", "note": "Results filed as inconclusive are left out. A call without a number means that no potency is given here. Values without a mark were called inactive. Active and inactive are the calls of the source. Calls follow the shape of the dose curve; as a rule, active = well fitted inhibition curve with a large enough effect; inconclusive = small, poorly fitted or top-dose-only effect; inactive = no such curve, though single readings can be large or run the other way."}
{"assay": "Primary qHTS for inhibitors of nuclear receptor binding SET domain protein 2 (NSD2) in an RCH-ACV wild type WT cells (2C) (AID 1645877); also: nearly all actives have a fitted effect of over 70% in size", "details": "RCH-ACV NSD2 WT (2C) viability, CellTiter-Glo, 72 h; series mostly up to 44.9 µM"}
{"molecule": "O=C(C[C@@H]1C(C(=O)O)=CO[C@@H](O[C@@H]2O[C@H](CO)[C@@H](O)[C@H](O)[C@H]2O)/C1=C\\CO)OCCc1ccc(O)cc1", "Potency": "inactive"}
{"molecule": "C=C[C@@](C)(CCC=C(C)C)O[C@@H]1O[C@H](CO[C@@H]2OC[C@H](O)[C@H](O)[C@H]2O)[C@@H](O)[C@H](O)[C@H]1O", "Potency": "inactive"}
{"molecule": "O=C(O)C1(c2ccc(-c3ccc(Cl)c(Cl)c3)c(F)c2)CC1", "Potency": "inactive"}
{"molecule": "O=C1NC(=O)/C(=C/c2cccc(C(F)(F)F)c2)S1", "Potency": "inactive"}
{"molecule": "NC(=O)c1ccc(F)c2c1C[C@@H](N(C1CCC1)C1CCC1)CO2", "Potency": "inactive"}
{"molecule": "COC(=O)c1ccccc1O[C@@H]1O[C@H](CO[C@@H]2OC[C@@H](O)[C@H](O)[C@H]2O)[C@@H](O)[C@H](O)[C@H]1O", "Potency": "inactive"}
{"molecule": "CC1CCC2(C(=O)O)CCC3(C)C(=CCC4C5(C)CCC(O)C(C)(C(=O)O)C5CCC43C)C2C1(C)O", "note": "(stereo not drawn)", "Potency": "inactive"}
{"molecule": "COc1ccc(/C=C/C(N)=O)cc1OC", "Potency": "inactive"}
{"molecule": "CC(C)CC[C@@H](O)[C@](C)(O)[C@H]1CC[C@@]2(O)C3=CC(=O)[C@@H]4C[C@@H](O)[C@@H](O)C[C@]4(C)[C@H]3CC[C@]12C", "Potency": "inactive"}
{"molecule": "C[C@@H]1O[C@@H](O[C@H]2[C@H](O[C@H]3[C@H](O[C@H]4CC[C@@]5(C)C(CC[C@]6(C)C5CC=C5[C@@H]7CC(C)(C)C[C@@H](O)[C@]7(C)CC[C@]56C)[C@@]4(C)CO)O[C@H](C(=O)O)[C@@H](O)[C@@H]3O)O[C@H](CO)[C@H](O)[C@@H]2O)[C@H](O)[C@H](O)[C@H]1O", "note": "(stereo partly drawn)", "outcome": "inactive [at 9.23 µM]"}
{"molecule": "C[C@H]1[C@@H](O)[C@H](O)C2[C@]3(C)C([C@@H](O)[C@H]4OC(=O)[C@@H]1[C@@]24C)[C@](C)(O)C=C[C@H]3O[C@@H]1O[C@H](CO)[C@@H](O)[C@H](O)[C@H]1O", "note": "(stereo partly drawn)", "Potency": "inactive"}
{"molecule": "CC1(C)CC[C@]2(C(=O)O[C@@H]3O[C@H](CO)[C@@H](O)[C@H](O)[C@H]3O)CC[C@]3(C)C(=CCC4[C@@]5(C)CC[C@H](O[C@@H]6O[C@H](C(=O)O)[C@@H](O[C@@H]7O[C@H](CO)[C@@H](O)[C@H](O)[C@H]7O)[C@H](O)[C@H]6O)C(C)(C)C5CC[C@]43C)C2C1", "note": "(stereo partly drawn)", "activity change, negative = cell killing": "2.22% [at 9.23 µM]"}
{"molecule": "C/C=C1\\[C@H](O[C@@H]2O[C@H](CO)[C@@H](O)[C@H](O)[C@H]2O)OC=C(C(=O)O)[C@H]1CC(=O)OCCc1ccc(O)cc1", "Potency": "inactive"}
{"molecule": "COC(=O)C1=COC(O[C@@H]2O[C@H](CO)[C@@H](O)[C@H](O)[C@H]2O)C2C(C)C(=O)CC12", "note": "(stereo partly drawn)", "Potency": "inactive"}
{"molecule": "CC1(C)CC[C@]2(C(=O)O)[C@H](O)C[C@]3(C)C(=CCC4[C@@]5(C)CC[C@H](O[C@@H]6OC[C@@H](O)[C@H](O)[C@H]6O)[C@@](C)(C(=O)O)C5CC[C@]43C)[C@@H]2C1", "note": "(stereo partly drawn)", "Potency": "inactive"}
{"molecule": "CC1CCC2(C(=O)OC3OC(CO)C(O)C(O)C3O)CCC3(C)C(=CCC4C5(C)CCC(O)C(C)(CO)C5CCC43C)C2C1(C)O", "note": "(stereo not drawn)", "Potency": "inactive"}
{"molecule": "C[C@H]1[C@H](C)CC[C@]2(C(=O)O)CC[C@]3(C)C(=CCC4[C@@]5(C)C[C@@H](O)[C@H](O)C(C)(C)C5CC[C@]43C)[C@H]12", "note": "(stereo partly drawn)", "Potency": "inactive"}
{"molecule": "C[C@H]1[C@H](C)C[C@@H](C(=O)O)C2CC[C@]3(C)C(=CC[C@@H]4[C@@]5(C)CC[C@H](O)C(C)(C)[C@@H]5CC[C@]43C)[C@@H]21", "note": "(stereo partly drawn)", "Potency": "inactive"}
